Records with an inconclusive call do not appear. The source made the active and inactive calls. Calls come from the whole dose curve; as a rule, active = well fitted curve in the direction sought with a large enough effect in the repeat runs; inconclusive = weak or mixed curves; inactive = no such curve, though single readings can be large; an effect the other way counts as inactive or inconclusive.
Columns and labels:
[1] = A CellTox Green Cytotoxicity Assay to monitor cytotoxicity in HepG2 cells - 24 hour (AID 1224878); note: nearly all actives have a fitted effect of over 45% in size
In short: (§1)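 HepG2 cells were seeded together with the CellTox Green dye at 600 cells/well, left 5 h at 37 C/5% CO2, then given compounds in DMSO. Fluorescence from dye bound to dead-cell DNA was read repeatedly over 40 h of treatment at 37 C.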

[2] = A CellTox Green Cytotoxicity Assay to monitor cytotoxicity in HepG2 cells - 40 hour (AID 1224879); note: nearly all actives have a fitted effect of over 40% in size
In short: as §1

[3] = qHTS RealTime-Glo MT Cell Viability Assay in HEK293 cells - 0 hour (AID 1224880); note: top concentration of the series differs between compounds; nearly all actives have a fitted effect of over 45% in size
In short: (§2)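 HEK293 cells mixed with RealTime-Glo reagents (NanoLuc plus cell-permeant prosubstrate) at 600 cells/well, preincubated 5 h at 37 C/5% CO2, then given 23 nL compound in DMSO. Nonlytic luminescence from viable cells was read at 0, 8, 16, 24, 32 and 40 h.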

[4] = A CellTox Green Cytotoxicity Assay to monitor cytotoxicity in HEK293 cells - 32 hour (AID 1224881); note: nearly all actives have a fitted effect of over 40% in size
In short: (§3)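 HEK293 cells premixed with CellTox Green dye were seeded at 600 cells/well and left 5 h at 37 C/5% CO2 before pin transfer of 23 nL compound in DMSO. Fluorescence from dye bound to dead-cell DNA was read during 40 h treatment.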

[5] = A CellTox Green Cytotoxicity Assay to monitor cytotoxicity in HepG2 cells - 0 hour (AID 1224882); note: nearly all actives have a fitted effect of over 35% in size
In short: as §1

[6] = A CellTox Green Cytotoxicity Assay to monitor cytotoxicity in HepG2 cells - 32 hour (AID 1224883); note: nearly all actives have a fitted effect of over 50% in size
In short: as §1

[7] = A CellTox Green Cytotoxicity Assay to monitor cytotoxicity in HEK293 cells - 8 hour (AID 1224884); note: nearly all actives have a fitted effect of over 35% in size
In short: as §3

[8] = qHTS RealTime-Glo MT Cell Viability Assay in HepG2 cells - 16 hour (AID 1224885); note: nearly all actives have a fitted effect of over 50% in size
In short: (§4)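 Tox21 10K library screened in qHTS format on HepG2 cells carrying RealTime-Glo reagents. Compounds were added after a 5 h preincubation, and the luminescent signal from continuous culture was measured repeatedly during 40 h treatment.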

[9] = qHTS RealTime-Glo MT Cell Viability Assay in HEK293 cells - 24 hour (AID 1224886); note: top concentration of the series differs between compounds; nearly all actives have a fitted effect of over 50% in size
In short: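 Luminescence generated by NanoLuc from substrate produced by living HEK293 cells served as the viability signal. Each value reflects the reading at its stated time point during continuous 40 h compound exposure at 37 C.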

[10] = qHTS RealTime-Glo MT Cell Viability Assay in HEK293 cells - 8 hour (AID 1224887); note: top concentration of the series differs between compounds; nearly all actives have a fitted effect of over 50% in size
In short: as §2

[11] = A CellTox Green Cytotoxicity Assay to monitor cytotoxicity in HEK293 cells - 16 hour (AID 1224888); note: nearly all actives have a fitted effect of over 35% in size
In short: as §3

[12] = qHTS RealTime-Glo MT Cell Viability Assay in HepG2 cells - 0 hour (AID 1224889); note: nearly all actives have a fitted effect of over 50% in size
In short: as §4

[13] = A CellTox Green Cytotoxicity Assay to monitor cytotoxicity in HepG2 cells - 8 hour (AID 1224890); note: nearly all actives have a fitted effect of over 45% in size
In short: as §1

[14] = qHTS assay to identify small molecule antagonists of the estrogen receptor alpha (ER-alpha) signaling pathway using the BG1 cell line in the presence of 0.1 nM 17-beta-estradiol - cell viability counter screen (AID 1259241); note: nearly all actives have a fitted effect of over 40% in size
In short: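 Viability in VM7Luc4E2 cells after 22 hr compound exposure under 0.1 nM 17beta-estradiol stimulation, by CellTiter-Fluor.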

[15] = molecular target: Estrogen receptor (Homo sapiens) (UniProt P03372); assay: qHTS assay to identify small molecule antagonists of the estrogen receptor alpha (ER-alpha) signaling pathway using the BG1 cell line in the presence of 0.1 nM 17-beta-estradiol (AID 1259244); note: nearly all actives have a fitted effect of over 50% in size
Sequence of Estrogen receptor (Homo sapiens) (P03372 whole entry, looked up): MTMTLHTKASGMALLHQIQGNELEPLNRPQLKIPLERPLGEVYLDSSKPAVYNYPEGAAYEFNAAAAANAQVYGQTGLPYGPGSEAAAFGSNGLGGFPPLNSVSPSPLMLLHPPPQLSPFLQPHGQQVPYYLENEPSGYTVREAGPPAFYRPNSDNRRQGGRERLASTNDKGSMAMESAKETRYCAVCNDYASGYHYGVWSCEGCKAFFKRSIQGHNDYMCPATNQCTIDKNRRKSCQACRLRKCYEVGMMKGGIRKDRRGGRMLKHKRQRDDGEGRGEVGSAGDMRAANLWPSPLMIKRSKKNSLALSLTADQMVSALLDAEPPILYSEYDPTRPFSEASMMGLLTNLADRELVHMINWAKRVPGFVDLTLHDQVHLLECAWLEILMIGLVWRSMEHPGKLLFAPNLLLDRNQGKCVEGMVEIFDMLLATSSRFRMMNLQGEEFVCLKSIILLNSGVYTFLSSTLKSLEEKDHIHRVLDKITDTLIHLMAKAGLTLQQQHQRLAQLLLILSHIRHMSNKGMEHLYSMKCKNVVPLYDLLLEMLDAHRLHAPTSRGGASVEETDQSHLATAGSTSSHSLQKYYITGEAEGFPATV
In short: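 VM7Luc4E2 cells (endogenous full-length ER-alpha, stable 4xERE-luciferase) were grown 5 days in phenol red-free medium with charcoal-stripped FBS, then exposed 22 h at 37C to compounds plus 0.1 nM (final) 17beta-estradiol; ONE-Glo luminescence read-out.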

[16] = qHTS assay to identify small molecule HDAC inhibitors (AID 1259364); note: top concentration of the series differs between compounds; nearly all actives have a fitted effect of over 45% in size
In short: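 Wild-type HCT-116 cells were plated overnight, exposed to compounds for 2 h at 37 °C, then given HDAC-Glo class I/II luminogenic reagent for 30 min at room temperature before luminescence was read.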

[17] = qHTS assay to identify small molecule HDAC inhibitors - cell viability counter screen (AID 1259365)
In short: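 Cytotoxicity was gauged in wild-type HCT-116 cells after a brief 2hr treatment with DMSO-dissolved compounds at 37C and 5% CO2, using CellTiter-Glo luminescence developed for 30min at room temperature.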

[18] = qHTS assay to identify small molecule antagonists of the androgen receptor (AR) signaling pathway using the MDA cell line in the presence of 0.5 nM R1881 - cell viability counter screen (AID 1259242); note: nearly all actives have a fitted effect of over 45% in size
In short: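 MDA-kb2 cells (human breast carcinoma, stably carrying MMTV-luciferase reporter) were exposed to compounds with 0.5 nM R1881 (final) for 16 hr at 37C, 0% CO2; viability then read as live-cell protease fluorescence (CellTiter-Fluor, 30 min) in the same wells.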

[19] = molecular target: Androgen receptor (Homo sapiens) (UniProt P10275); assay: qHTS assay to identify small molecule antagonists of the androgen receptor (AR) signaling pathway using the MDA cell line in the presence of 0.5 nM R1881 (AID 1259243); note: nearly all actives have a fitted effect of over 50% in size
Sequence of Androgen receptor (Homo sapiens) (P10275 whole entry, looked up): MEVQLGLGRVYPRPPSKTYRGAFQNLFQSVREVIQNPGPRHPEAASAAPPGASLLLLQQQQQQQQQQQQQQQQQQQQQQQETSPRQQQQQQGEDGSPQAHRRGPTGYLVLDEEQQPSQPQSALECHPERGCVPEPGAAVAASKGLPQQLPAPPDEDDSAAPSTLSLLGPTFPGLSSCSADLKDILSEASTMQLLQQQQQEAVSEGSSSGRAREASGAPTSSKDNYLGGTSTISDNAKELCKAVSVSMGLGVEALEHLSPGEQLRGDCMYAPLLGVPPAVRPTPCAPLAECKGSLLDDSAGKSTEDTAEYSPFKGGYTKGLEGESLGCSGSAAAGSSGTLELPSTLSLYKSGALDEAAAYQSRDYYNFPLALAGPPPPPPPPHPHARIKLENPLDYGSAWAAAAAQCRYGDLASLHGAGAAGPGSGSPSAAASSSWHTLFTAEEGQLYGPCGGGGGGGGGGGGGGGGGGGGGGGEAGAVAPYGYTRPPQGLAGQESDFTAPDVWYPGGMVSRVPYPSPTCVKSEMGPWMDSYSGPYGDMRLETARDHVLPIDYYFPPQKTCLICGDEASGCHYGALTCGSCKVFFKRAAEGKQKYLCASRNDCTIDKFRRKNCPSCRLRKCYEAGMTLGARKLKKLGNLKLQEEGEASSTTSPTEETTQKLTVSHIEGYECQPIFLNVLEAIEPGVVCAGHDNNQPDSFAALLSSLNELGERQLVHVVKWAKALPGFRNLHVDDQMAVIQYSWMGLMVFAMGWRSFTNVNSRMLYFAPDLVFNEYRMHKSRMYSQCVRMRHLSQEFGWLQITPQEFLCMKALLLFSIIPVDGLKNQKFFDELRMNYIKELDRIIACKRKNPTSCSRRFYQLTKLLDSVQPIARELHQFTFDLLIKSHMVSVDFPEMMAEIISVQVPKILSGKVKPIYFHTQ
In short: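 MDA-kb2 human breast carcinoma cells carrying an MMTV-luciferase reporter (AR- and GR-responsive) were plated, rested 5 hr at 37C, dosed with compounds, then stimulated with 0.5 nM R1881 (final) for 16 hr; luminescence was read after ONE-Glo.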

Measured: Potency

C/C=C(\C)C(=O)OC/C=C(\C)CCC=C(C)C
inactive: [1] | [2] | [3] | [4] | [5] | [6] | [7] | [8] | [9] | [10] | [11] | [12] | [13] | [14] | [15] | [16] | [17]

CNC(=O)c1c(I)c(NC(C)=O)c(I)c(C(=O)O)c1I
inactive: [1] | [2] | [3] | [4] | [5] | [6] | [7] | [8] | [9] | [10] | [11] | [12] | [13] | [14] | [18] | [16]

CC(C)(Sc1cc(C(C)(C)C)c(O)c(C(C)(C)C)c1)Sc1cc(C(C)(C)C)c(O)c(C(C)(C)C)c1
inactive: [1] | [2] | [3] | [4] | [5] | [6] | [7] | [8] | [9] | [10] | [11] | [12] | [13] | [14] | [18] | [16] | [17]

Cc1ccc2cccnc2c1
inactive: [1] | [2] | [3] | [4] | [5] | [6] | [7] | [8] | [9] | [10] | [11] | [12] | [13] | [14] | [19] | [16] | [17]

COc1ccc(Cl)cc1C
inactive: [1] | [2] | [3] | [4] | [5] | [6] | [7] | [8] | [9] | [10] | [11] | [12] | [13] | [14] | [18] | [17]

Cc1ccc2ccccc2n1
inactive: [1] | [2] | [3] | [4] | [5] | [6] | [7] | [8] | [9] | [10] | [11] | [12] | [13] | [14] | [18] | [17]

CN(C)c1ccncc1
inactive: [1] | [2] | [3] | [4] | [5] | [6] | [7] | [8] | [9] | [10] | [11] | [12] | [13] | [14] | [18] | [16] | [17]

Cc1cc(N)no1
inactive: [1] | [2] | [3] | [4] | [5] | [6] | [7] | [8] | [9] | [10] | [11] | [12] | [13] | [14] | [18] | [16] | [17]

CC(C)(C)OC=O
inactive: [1] | [2] | [3] | [4] | [5] | [6] | [7] | [8] | [9] | [10] | [11] | [12] | [13] | [14] | [16] | [17]

From PubChem BioAssay (Tox21)
